Assay outcomes deposited in PubChem BioAssay by The Scripps Research Institute Molecular Screening Center.
SRC2 TRFRET art = TR-FRET signal artefacts, primary screen, artefact control for PPARgamma SRC-2 agonist project, biochemical. AID 1049, 2008. TR-FRET ratio at 8 µM. TR-FRET artefact counter-screen; active compounds read high. actives 0.4% (n = 200,000)
PPARg SRC-3 ag = PPARgamma agonists recruiting SRC-3 coactivator, primary screen, biochemical | biochemical PPARgamma/SRC-3 coactivator recruitment assay | actives 0.26% (n = 200,000) | AID 731, 2007 | activation, % at 8 µM | Peroxisome proliferator-activated receptor gamma (Homo sapiens), P37231; in the data active = activation above about 23%;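 note: 0% = DMSO and 100% = reference agonist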
Target sequence (P37231 whole entry, looked up): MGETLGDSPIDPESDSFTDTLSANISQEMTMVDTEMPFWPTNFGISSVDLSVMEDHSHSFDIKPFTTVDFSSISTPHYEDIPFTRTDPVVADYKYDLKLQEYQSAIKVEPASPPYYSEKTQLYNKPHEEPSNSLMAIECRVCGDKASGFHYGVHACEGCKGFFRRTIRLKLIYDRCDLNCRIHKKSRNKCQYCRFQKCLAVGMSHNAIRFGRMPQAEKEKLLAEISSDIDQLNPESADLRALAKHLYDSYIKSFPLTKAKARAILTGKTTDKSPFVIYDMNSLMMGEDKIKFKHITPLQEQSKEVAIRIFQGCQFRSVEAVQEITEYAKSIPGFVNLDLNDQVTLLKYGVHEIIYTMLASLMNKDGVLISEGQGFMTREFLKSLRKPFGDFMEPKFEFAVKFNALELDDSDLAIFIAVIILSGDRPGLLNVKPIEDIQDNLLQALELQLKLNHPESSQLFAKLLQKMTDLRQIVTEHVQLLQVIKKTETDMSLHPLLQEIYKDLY
SRC3 TRFRET art = TR-FRET detection interference compounds, artefact control for PPARgamma SRC-3 recruitment agonists, biochemical, TR-FRET ratio | actives 0.39% (n = 99,000) | TR-FRET artefact counter-screen, PPARgamma/SRC-3 format; active compounds read high | AID 1048, 2008 | TR-FRET ratio at 8 µM
PPARg SRC1 recr = PPARgamma agonists recruiting SRC-1 coactivator, primary screen, biochemical | PPARgamma-SRC-1 coactivator recruitment biochemical assay | activation, % at 8 µM | actives 0.41% (n = 200,000); in the data active = activation above about 19%;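 note: 0% = DMSO and 100% = reference agonist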
PPARg SRC2 recr = agonists of PPARg-SRC-2 recruitment, primary screen, biochemical, HTS. actives 0.34% (n = 200,000). Peroxisome proliferator-activated receptor gamma (Homo sapiens), P37231. PPARgamma LBD-SRC-2 recruitment. AID 1032, 2008. activation, % at 8 µM; in the data active = activation above about 22%;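 note: 0% = vehicle and 100% = reference agonist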
SRC1 TRFRET art = TR-FRET detection interference compounds, primary screen, artefact control for PPARgamma SRC-1 recruitment agonists, biochemical, TR-FRET emission ratio. TR-FRET detection artefact counter-screen; active compounds read high. TR-FRET ratio at 8 µM. actives 0.34% (n = 99,000); in the data active = TR-FRET ratio above about 2300
Active calls of the source: *; nt = no result given. This is a sample that favours compounds with a hit; in the whole collection about 0.9% have one here. Cut-off read from the data, not from the text of the source, unless noted: active = TR-FRET ratio above about 2000; inactive = the rest.

SMILES | SRC2 TRFRET art | PPARg SRC-3 ag | SRC3 TRFRET art | PPARg SRC1 recr | PPARg SRC2 recr | SRC1 TRFRET art
O=C1C2CCCN2c2ccc(S(=O)(=O)N3CCOCC3)cc2N1Cc1cccc(C(F)(F)F)c1 (stereo not given) | 1640 | 5 | nt | 4 | 6 | nt
COC(=O)c1ccc(C(=O)OC)c(NC(=O)c2cc3ccccc3o2)c1 | 1501 | -4 | nt | 24* | 4 | nt
Cc1ccc(Nc2nnc(SCC(=O)NCCN3C(=O)CSC3=O)s2)cc1 | 1460 | 0 | 1592 | -6 | 2 | 1822
O=C(CSc1nc2c(c(=O)n1-c1ccc(Cl)cc1)SCC2)Nc1ccc2c(c1)OCCO2 | 1752 | 7 | 1574 | 10 | 4 | 1813
Cc1ccc(-c2csc(NC(=O)c3cc([N+](=O)[O-])ccc3N3CCOCC3)n2)cc1 | 1581 | 23* | 2579* | 1 | -6 | 1659
O=S(=O)(Nc1cccc(C(F)(F)F)c1)c1cnc[nH]1 | 1811 | 1 | 1615 | 5 | 35* | 1838
CCCC1CCC(C(=O)Nn2c(C)nc3ccccc3c2=O)CC1 (stereo not given) | 1484 | 3 | nt | 5 | -3 | nt
COc1ccc(CNc2nc(-c3cccnc3)nn2S(C)(=O)=O)cc1 | 1705 | 5 | 1424 | 2 | -4 | 1824
CC(=O)Nc1c(O)nc(SCC(=O)Nc2ccc(C(C)=O)cc2)[nH]c1=O | 1727 | 26* | nt | 5 | 8 | nt
Nc1nc(-c2ccc(Cl)cc2)nnc1-c1ccc(Br)cc1 | 1760 | 11 | 3281* | 1 | -2 | 1858
CCOC(=O)c1sc2nc3c(SCC(=O)O)cc(C(=O)c4ccccc4O)cn3c(=O)c2c1C | 1647 | 2 | 1620 | 2 | 4 | 1804
O=C(c1ccccc1)c1ccc2nc(-c3ccc(NC(=O)c4ccccc4Br)cc3)[nH]c2c1 | 2003* | 8 | nt | 9 | -1 | nt
O=C(O)CCCC(=O)Nc1cc([N+](=O)[O-])ccc1O | 1558 | 5 | 1851 | 22* | 2 | 1819
CN(CC(=O)Nc1cccc(F)c1)C(=O)CCCc1cccs1 | 1602 | -2 | 1547 | 10 | 3 | 1904
Cc1ccnc(SCc2cc(=O)c(OC(=O)c3ccc(Cl)c([N+](=O)[O-])c3)co2)n1 | 1595 | 5 | 1792 | 2 | 0 | 1732
CN(C(=O)COC(=O)CNC(=O)C12CC3CC(CC(C3)C1)C2)C1CCS(=O)(=O)C1 (stereo not given) | 1582 | 6 | 1561 | -2 | 1 | 1807
O=c1c2ccccc2nc(-c2ccccc2)n1CCCN1CCOCC1 | 1680 | 5 | nt | 19* | 2 | nt
CCCC1=C([O-])C2N=CC=CC2=[N+](c2ccccn2)C1=O (stereo not given) | 1403 | -2 | 1290 | -4 | -1 | 1660
CCn1cc(S(=O)(=O)Nc2ccccc2C(F)(F)F)cn1 | 1708 | 2 | 1619 | 9 | 23* | 1890
CC(C)Cn1c(N)c(C(=O)COC(=O)c2ccc([N+](=O)[O-])o2)c(=O)n(C)c1=O | 1982* | 5 | 1448 | 3 | 12 | 1937
O=S(=O)(c1ccc(N2CCN(S(=O)(=O)c3ccc4c(c3)OCCO4)CC2)nc1)N1CCCC1 | 2273* | 34* | nt | 18 | 12 | nt
CCn1cc(CNCc2cn(C)nc2-c2ccc(C3CCCCC3)cc2)cn1 | 1699 | 0 | 1641 | 22* | 3 | 1896
CN(C)c1nc(C=C(C#N)C#N)c(Cl)n1-c1ccc(F)cc1 | 1778 | 6 | 1777 | 5 | 10 | 1988
Cn1c(=O)c2c(ncn2CCNC2=NCCCCC2)n(C)c1=O | 1522 | -1 | 1640 | -1 | 38* | 1841
Cc1cccc(OCCOc2ccccc2C=C(C#N)C#N)c1 | 1559 | -3 | 1368 | -7 | -6 | 1616
SMILES | SRC2 TRFRET art | PPARg SRC-3 ag | SRC3 TRFRET art | PPARg SRC1 recr | PPARg SRC2 recr | SRC1 TRFRET art
COC(=O)c1c(NC(=O)COC(=O)[C@@H](NS(=O)(=O)c2ccc(C)cc2)C(C)C)sc2c1CCC2 | 1637 | 3 | 1800 | 0 | 6 | 2338*
CC1=NNC(=O)C1CC(=O)N/N=C(\C)c1ccco1 (stereo not given) | 1775 | 2 | 1454 | 2 | 6 | 2343*
O=C(CSc1nnc2c3ccccc3c3ccccc3c2n1)Nc1ccccc1 | 1585 | 13 | nt | 64* | 6 | nt
Cc1cc(/C=C2/C(=O)N(C)C(=S)N2C)c(C)n1C1CC1 | 1763 | -1 | 1564 | 3 | 22* | 1884
C/C(O)=C(\N=Nc1cc(C)ccc1O)C(N)=O | 1517 | 5 | 1586 | -1 | 0 | 1631
N#C/C(=C\c1cccc2ccccc12)c1nn(-c2ccccc2)c(N)c1C#N | 1650 | 16 | nt | 19* | 17 | nt
Cc1cc2oc(C(=O)Nc3ccc(S(N)(=O)=O)cc3)c(C)c2cc1Cl | 1623 | 0 | 1576 | -1 | 0 | 1821
Cn1c(=O)cc(OCC(=O)NCCCN2CCN(Cc3ccccc3)CC2)c2ccccc21 | 1472 | 4 | nt | 3 | 8 | nt
COc1ccc(C(=O)N[C@H](C(=O)N2CCN(c3ccccc3F)CC2)C(C)C)cc1 | 1719 | 2 | 1454 | 3 | -2 | 1720
CC1(C)CC(N=Cc2c(O)n(Cc3ccc4c(c3)OCO4)c(=O)c3ccccc23)CC(C)(C)N1 | 1699 | 3 | 1448 | 1 | 2 | 1646
CCCCC(=O)Nc1nc2ccc3nc(C)sc3c2s1 | 1978* | 0 | nt | -4 | 7 | nt
Cc1sc(NC(=O)Cc2ccc3c(c2)OCO3)nc1-c1ccc2c(c1)CCN2C(=O)c1ccc(F)cc1 | 1427 | 14 | 2623* | 4 | -7 | 1579
COc1cc(NC(=S)NC2CC2)c(OC)cc1Cl | 1638 | 0 | 1636 | 0 | 0 | 1708
NC(N)=Nc1nc(CSCC/C(N)=N/S(N)(=O)=O)cs1 | 1766 | 6 | 1747 | 22* | 7 | 1933
O=C(CSc1nnnn1-c1ccccc1)Nc1nsc(-c2ccc(Cl)cc2)n1 | 1576 | 7 | 2179* | 7 | 2 | 1911
Cc1ccc(N=Nc2c(N)n(-c3ccccc3)[nH]c2=O)cc1 | 1609 | 26* | nt | 7 | 9 | nt
O=C(COC(=O)c1ccc(-c2nnc(-c3ccccc3)o2)cc1)c1ccccc1 | 2098* | 3 | 1850 | 5 | 15 | 2073
CCOC(=O)c1sc(NC(=O)CCN2C(=O)c3cccc([N+](=O)[O-])c3C2=O)c(C(=O)OCC)c1C | 1514 | 3 | nt | 5 | -4 | nt
Cc1ccc[n+](C2C(c3ccc([N+](=O)[O-])cc3)C(C#N)=C([S-])NC2(O)C2CC2)c1 (stereo not given) | 1527 | 1 | 1454 | 6 | 4 | 1755
NS(=O)(=O)c1cccc(NC(=O)COC(=O)CN2C(=O)C3CC=CCC3C2=O)c1 (stereo not given) | 1614 | -1 | 1546 | 2 | -4 | 1661
Cc1ccc2nc(SCC(=O)N3c4ccccc4CC3C)c(C)cc2c1 (stereo not given) | 1722 | 13 | nt | -8 | 7 | nt
O=C(Cn1nnc2ccccc2c1=O)NCCc1ccc(F)cc1 | 1453 | 2 | 1630 | 0 | 8 | 1834
CNC(=O)CSc1nc2[nH]ncc2c(=O)[nH]1 | 1900 | 4 | 1652 | 7 | 6 | 1900
COC(=O)c1cccc(NC2CC(=O)N(c3ccc(OC)c(OC)c3)C2=O)c1 (stereo not given) | 1810 | 5 | 1521 | 18 | 6 | 2727*
Cc1nnc(SCC(=O)c2ccc(C(C)C)cc2)s1 | 1715 | 0 | 1558 | 6 | 1 | 1916
